# Reference: the supplement of paper PMC10849652
# Of roughly 8,800 targets only a part is listed; those with a hit were picked by preference. About 0.5% of all pairs of compound and target were hits. Values without a mark were called inactive.
# Experiments:
# Assay in all cases: log2 fold change, soluble protein after heating vs DMSO (PISA); higher = thermal stabilisation; K562 lysate, 10 uM; active = over 0.2 and 3.5 SD of the protein, either way, in both replicates (recomputed)
# [1] = compound: C1=CC=C(C=C1)[C@H](COC2=CC3=C(C=C2)NC(=O)N3)NC(=O)C4=CC=CN(C4=O)CC5=CC(=C(C=C5)F)F
# In short: (§1)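 The values are log-two fold changes in thermal stability compared with solvent controls and come from duplicates. They were obtained by TMTpro 16plex LC-MS/MS, with channel sums equalised, on the supernatant after 21,000xg for 90 min. That supernatant came from crude K562 extract at 1 mg/mL protein treated with 10 μM compound for 30 min, heated for 3 min across 48°C-58°C, pooled and brought to 0.5% NP-40 at 4°C.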
# [2] = compound: CC1=C(SC2=C1C(=N[C@H](C3=NN=C(N32)C)CC(=O)N)C4=CC=C(C=C4)Cl)C
# In short: as §1
# [3] = compound: CC1=C2C(=CC=C1)N=C(N(C2=O)C3=CC=CC=C3C)CN4C=NC5=C(N=CN=C54)N
# In short: as §1
# [4] = compound: Cc1sc2c(c1C)C(c1ccc(Cl)cc1)=N[C@@H](CC(=O)OC(C)(C)C)c1nnc(C)n1-2
# In short: as §1
# [5] = compound: c1ccc([C@@H]2C[C@H]2NC2CCNCC2)cc1
# In short: as §1
# Sequence of UniProt Q9NRW3 (Q9NRW3 whole entry, looked up): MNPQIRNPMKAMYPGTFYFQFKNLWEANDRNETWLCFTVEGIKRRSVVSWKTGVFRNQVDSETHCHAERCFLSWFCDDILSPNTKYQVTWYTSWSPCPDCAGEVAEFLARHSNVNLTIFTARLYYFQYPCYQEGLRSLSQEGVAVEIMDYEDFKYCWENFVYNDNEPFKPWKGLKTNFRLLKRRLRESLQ
# Sequence of UniProt Q02252 (Q02252 whole entry, looked up): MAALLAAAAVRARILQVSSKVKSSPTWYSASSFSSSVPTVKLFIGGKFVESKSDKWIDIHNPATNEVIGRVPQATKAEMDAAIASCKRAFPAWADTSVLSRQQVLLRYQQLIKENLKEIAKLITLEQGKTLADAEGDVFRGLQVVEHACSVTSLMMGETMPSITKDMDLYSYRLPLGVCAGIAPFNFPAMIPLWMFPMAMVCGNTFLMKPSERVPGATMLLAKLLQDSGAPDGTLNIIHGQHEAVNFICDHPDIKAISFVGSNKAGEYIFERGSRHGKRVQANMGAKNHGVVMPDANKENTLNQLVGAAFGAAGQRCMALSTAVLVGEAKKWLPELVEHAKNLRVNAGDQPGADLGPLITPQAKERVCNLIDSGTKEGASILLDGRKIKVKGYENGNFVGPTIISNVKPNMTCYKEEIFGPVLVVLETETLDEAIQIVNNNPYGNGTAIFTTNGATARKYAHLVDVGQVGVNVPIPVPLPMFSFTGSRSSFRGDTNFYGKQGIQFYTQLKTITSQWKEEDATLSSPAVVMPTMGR
# Sequence of UniProt Q9ULX6 (Q9ULX6 whole entry, looked up): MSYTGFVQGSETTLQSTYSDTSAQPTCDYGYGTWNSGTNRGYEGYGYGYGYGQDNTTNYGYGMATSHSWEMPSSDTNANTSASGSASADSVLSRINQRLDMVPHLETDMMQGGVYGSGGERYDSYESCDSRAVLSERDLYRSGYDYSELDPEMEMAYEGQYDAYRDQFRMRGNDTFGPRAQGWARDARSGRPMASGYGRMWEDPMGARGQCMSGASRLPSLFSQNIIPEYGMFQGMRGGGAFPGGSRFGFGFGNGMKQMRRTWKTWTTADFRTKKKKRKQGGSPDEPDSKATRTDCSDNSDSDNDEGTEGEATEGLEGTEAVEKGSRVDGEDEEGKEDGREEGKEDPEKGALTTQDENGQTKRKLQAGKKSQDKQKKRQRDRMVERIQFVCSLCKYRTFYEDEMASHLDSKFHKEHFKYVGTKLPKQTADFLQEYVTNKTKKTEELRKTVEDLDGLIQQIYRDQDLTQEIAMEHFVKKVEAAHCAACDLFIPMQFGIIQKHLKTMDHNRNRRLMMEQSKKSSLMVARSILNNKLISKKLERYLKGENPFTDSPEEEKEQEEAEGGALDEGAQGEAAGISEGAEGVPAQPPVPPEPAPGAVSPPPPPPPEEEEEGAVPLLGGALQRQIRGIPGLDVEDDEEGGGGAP
# Sequence of UniProt P55265 (P55265 whole entry, looked up): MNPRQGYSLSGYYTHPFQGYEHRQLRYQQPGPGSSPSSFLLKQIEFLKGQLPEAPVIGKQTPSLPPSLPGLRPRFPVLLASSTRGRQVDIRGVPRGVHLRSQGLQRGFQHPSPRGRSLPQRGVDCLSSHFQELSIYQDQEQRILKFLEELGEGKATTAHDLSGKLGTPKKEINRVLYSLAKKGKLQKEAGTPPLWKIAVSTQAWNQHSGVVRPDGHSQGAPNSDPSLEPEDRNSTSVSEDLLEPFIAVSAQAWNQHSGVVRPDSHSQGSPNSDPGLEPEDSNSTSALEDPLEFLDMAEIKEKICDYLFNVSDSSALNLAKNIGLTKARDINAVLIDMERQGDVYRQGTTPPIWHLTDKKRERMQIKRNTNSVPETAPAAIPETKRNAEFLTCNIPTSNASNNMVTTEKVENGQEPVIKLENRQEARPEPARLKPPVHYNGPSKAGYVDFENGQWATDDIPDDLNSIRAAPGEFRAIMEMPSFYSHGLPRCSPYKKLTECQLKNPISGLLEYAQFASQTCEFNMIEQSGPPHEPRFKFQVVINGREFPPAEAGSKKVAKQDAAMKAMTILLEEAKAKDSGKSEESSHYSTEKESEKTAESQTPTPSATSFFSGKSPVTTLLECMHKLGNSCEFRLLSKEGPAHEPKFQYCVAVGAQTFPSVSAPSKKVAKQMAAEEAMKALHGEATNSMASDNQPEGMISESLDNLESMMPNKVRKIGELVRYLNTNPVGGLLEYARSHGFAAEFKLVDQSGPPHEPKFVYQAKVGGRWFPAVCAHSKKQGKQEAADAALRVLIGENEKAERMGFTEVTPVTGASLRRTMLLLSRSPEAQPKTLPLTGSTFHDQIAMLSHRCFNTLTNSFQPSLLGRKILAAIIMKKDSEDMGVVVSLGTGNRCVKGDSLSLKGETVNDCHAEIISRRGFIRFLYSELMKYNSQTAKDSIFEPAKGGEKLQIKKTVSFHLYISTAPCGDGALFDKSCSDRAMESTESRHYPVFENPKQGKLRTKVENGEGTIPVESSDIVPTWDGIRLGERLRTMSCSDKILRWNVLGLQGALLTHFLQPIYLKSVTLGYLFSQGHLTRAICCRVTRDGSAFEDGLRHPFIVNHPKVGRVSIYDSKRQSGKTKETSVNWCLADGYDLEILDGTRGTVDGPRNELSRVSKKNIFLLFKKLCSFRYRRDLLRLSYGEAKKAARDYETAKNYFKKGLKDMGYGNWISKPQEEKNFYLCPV
# Sequence of UniProt Q5JTZ9 (Q5JTZ9 whole entry, looked up): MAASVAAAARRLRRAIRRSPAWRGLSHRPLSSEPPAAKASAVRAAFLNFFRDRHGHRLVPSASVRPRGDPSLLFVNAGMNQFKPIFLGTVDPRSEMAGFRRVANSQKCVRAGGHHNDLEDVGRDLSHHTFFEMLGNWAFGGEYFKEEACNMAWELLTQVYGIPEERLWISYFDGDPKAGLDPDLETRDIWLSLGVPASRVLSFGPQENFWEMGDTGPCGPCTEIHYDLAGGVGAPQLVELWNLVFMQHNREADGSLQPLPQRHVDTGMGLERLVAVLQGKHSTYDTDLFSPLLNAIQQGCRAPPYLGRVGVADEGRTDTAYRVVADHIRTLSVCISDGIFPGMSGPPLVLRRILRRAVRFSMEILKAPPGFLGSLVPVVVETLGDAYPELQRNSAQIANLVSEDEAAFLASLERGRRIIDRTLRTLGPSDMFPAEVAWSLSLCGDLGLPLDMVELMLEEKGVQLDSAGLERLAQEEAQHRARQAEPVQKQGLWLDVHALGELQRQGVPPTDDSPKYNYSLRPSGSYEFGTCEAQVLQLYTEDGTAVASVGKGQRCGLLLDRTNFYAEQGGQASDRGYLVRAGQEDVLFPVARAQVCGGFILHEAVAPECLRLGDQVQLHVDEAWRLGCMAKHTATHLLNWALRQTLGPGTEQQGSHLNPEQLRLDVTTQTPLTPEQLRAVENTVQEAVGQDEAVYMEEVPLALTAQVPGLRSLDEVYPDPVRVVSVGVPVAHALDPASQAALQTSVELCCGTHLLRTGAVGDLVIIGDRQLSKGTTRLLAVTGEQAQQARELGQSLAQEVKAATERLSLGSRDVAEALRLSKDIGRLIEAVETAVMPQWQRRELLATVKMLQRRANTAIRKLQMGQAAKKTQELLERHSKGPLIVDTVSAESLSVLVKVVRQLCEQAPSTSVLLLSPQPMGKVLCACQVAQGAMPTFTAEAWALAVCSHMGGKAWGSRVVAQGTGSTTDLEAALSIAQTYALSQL
# Sequence of UniProt P10398 (P10398 whole entry, looked up): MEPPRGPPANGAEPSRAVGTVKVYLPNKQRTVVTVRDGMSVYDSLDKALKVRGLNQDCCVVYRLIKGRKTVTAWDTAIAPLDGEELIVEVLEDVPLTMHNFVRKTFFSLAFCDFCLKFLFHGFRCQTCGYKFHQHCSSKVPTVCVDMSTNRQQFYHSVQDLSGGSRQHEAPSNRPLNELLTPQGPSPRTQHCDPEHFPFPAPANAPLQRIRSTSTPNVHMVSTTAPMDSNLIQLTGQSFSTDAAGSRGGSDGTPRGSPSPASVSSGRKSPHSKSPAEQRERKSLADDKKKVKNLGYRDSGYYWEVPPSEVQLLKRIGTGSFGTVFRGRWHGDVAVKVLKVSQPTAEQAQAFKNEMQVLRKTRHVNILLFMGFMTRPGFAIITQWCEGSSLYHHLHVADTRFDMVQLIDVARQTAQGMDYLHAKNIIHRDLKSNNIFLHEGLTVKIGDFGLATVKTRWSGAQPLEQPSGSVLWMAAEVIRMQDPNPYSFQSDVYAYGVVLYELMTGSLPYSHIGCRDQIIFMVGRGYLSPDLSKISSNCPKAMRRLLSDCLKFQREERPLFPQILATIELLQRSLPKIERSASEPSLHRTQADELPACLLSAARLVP
# Sequence of UniProt P50995 (P50995 whole entry, looked up): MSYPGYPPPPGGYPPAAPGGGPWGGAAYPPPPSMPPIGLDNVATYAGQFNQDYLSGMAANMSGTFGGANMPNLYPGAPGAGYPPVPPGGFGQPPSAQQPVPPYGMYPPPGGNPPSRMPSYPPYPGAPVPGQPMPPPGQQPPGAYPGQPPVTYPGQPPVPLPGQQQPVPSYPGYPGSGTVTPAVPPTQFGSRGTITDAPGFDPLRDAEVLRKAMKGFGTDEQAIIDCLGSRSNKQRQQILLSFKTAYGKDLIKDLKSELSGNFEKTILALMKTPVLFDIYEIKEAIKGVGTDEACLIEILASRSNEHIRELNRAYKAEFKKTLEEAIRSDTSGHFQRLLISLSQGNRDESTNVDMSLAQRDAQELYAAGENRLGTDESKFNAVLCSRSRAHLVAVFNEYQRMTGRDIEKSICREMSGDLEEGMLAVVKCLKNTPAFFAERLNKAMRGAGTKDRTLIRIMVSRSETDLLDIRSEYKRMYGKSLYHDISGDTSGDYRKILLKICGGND
# Sequence of UniProt P52895 (P52895 whole entry, looked up): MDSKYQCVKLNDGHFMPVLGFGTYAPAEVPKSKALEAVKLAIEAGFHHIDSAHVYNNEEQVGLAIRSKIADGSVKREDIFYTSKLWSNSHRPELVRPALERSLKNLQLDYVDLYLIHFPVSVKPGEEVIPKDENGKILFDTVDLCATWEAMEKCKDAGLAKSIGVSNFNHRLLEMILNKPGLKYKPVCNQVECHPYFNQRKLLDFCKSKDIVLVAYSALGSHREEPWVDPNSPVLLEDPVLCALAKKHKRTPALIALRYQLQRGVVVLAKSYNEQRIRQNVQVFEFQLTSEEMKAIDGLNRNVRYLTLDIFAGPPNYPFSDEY
Target,log2 fold change [1],log2 fold change [2],log2 fold change [3],log2 fold change [4],log2 fold change [5]
AKR1C2 (UniProt P52895),-0.012,0.047,0.047,-0.184,-0.107
ARAF (UniProt P10398),0.012,-0.002,-0.078,0,0.002
AFF1 isoform 2 (UniProt P51825),-0.109,0.133,-0.006,-0.087,-0.118
ANKRD52 (UniProt Q8NB46),-0.004,-0.036,0.056,0.055,0.004
AFF4 (UniProt Q9UHB7),-0.362 (active),-0.269,-0.081,-0.026,-0.052
AMMECR1 (UniProt Q9Y4X0),-0.014,0.019,0.064,-0.007,0.036
ARL8A (UniProt Q96BM9),0.038,-0.02,-0.157,0.093,0.1
ACYP1 (UniProt P07311),0.019,-0.026,-0.036,0.022,0.052
AARS2 (UniProt Q5JTZ9),0.014,-0.076,0.026,0.041,0.045
ADAR isoform 4 (UniProt P55265),-0.188,0.116,0.035,0.005,0.032
ABHD13 (UniProt Q7L211),0.043,-0.127,0.153,-0.171,-0.246
ABHD11 (UniProt Q8NFV4),0.072,-0.031,0.028,-0.021,-0.098
ANXA11 (UniProt P50995),0.23 (active),0.028,0.015,0.015,0.002
ARHGAP6 (UniProt O43182),-0.026,-0.023,-0.012,0.018,0.02
AIMP1 isoform 2 (UniProt Q12904),-0.033,0.01,0.006,0.029,0.044
ALDH6A1 (UniProt Q02252),0.011,-0.111,0,0.02,-0.061
ARMC6 (UniProt Q6NXE6),-0.046,-0.012,-0.017,0.003,0.043

Target,log2 fold change [1],log2 fold change [2],log2 fold change [3],log2 fold change [4],log2 fold change [5]
AGO4 (UniProt Q9HCK5),0.014,0.022,0.001,-0.011,-0.07
AGL (UniProt P35573),0.022,0.028,0.036,0.035,0.086
ARHGAP21 (UniProt Q5T5U3),0.031,0.117,0.031,0.008,0.124
ACSL4 (UniProt O60488),-0.058,0.046,0.032,-0.106,0.038
APEX1 (UniProt P27695),0.055,0.007,-0.007,0.086,0.131
ANAPC7 (UniProt Q9UJX3),-0.008,-0.003,-0.002,0.023,0.048
ANLN (UniProt Q9NQW6),0.04,-0.014,0.053,0.015,0.005
AKAP8L (UniProt Q9ULX6),0.011,-0.005,-0.001,0.018,-0.02
ALDH18A1 (UniProt P54886),-0.018,-0.032,0.019,-0.005,0.034
APOBEC3C (UniProt Q9NRW3),-0.003,0.032,0.013,0.014,-0.062
ABHD17B (UniProt Q5VST6),0.014,0.044,-0.028,-0.044,-0.198
ALDH1A1 (UniProt P00352),-0.032,0.006,-0.028,-0.011,0.045
ABRACL (UniProt Q9P1F3),0.052,-0.221,,0.054,0.075
ARHGEF2 (UniProt V9GYF0),,,0.098,0.105,
AGPAT2 (UniProt O15120),,,-0.11,,0.034
ACTBL2 (UniProt Q562R1),0.138,-0.194,-0.016,0.106,0.365
ALKBH7 (UniProt Q9BT30),,,,-0.012,-0.014
